Source: PubChem BioAssay (National Center for Advancing Translational Sciences (NCATS))
RORg inh = inhibitors of mouse ROR gamma transcriptional activity; P51450; Drosophila S2 Gal4-RORgamma UAS-luciferase reporter, 20 h; Potency, µM (titrated, usually from 53.6 µM), for inactives: at the highest dose activity change, negative = inhibition, hits mostly inhibitors; 310,000 compounds, 5.4% hits; also: potency is read from the fitted curve at half-maximal effect; nearly all actives have a fitted effect of over 60% in size
Target sequence (P51450 whole entry, looked up, the tested form may be a part): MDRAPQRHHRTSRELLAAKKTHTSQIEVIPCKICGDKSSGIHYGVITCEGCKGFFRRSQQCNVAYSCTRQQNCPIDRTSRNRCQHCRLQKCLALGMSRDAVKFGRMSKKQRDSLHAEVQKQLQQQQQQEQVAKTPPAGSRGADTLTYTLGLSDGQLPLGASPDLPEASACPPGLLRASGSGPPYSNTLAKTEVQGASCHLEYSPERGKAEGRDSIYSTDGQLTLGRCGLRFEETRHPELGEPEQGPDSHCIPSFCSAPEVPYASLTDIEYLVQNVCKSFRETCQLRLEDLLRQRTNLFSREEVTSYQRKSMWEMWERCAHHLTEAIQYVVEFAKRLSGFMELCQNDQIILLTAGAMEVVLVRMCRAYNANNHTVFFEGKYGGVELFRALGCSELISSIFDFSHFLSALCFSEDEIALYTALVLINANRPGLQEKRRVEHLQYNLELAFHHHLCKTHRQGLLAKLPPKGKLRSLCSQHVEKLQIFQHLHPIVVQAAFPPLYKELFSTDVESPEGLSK
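Luminescence from a UAS-regulated Photinus luciferase reporter in stably transfected Drosophila Schneider cells is measured; decreased signal marks ROR gamma inhibition. Fusion expression is induced by 700 uM copper sulfate for 20 hr.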
TDP1 cell CPT = DT40-hTDP1 cell growth loss with CPT; chicken DT40 Tdp1-/-;hTDP1 cells + 20 nM CPT, ATP luminescence, 48 h; Potency, µM (doses to about 46.2 µM), inactives show at the highest dose activity change, negative = growth inhibition, most hits filed as inhibitors; 420,000 compounds, 12% hits; also: potency is read from the fitted curve at half-maximal effect; nearly all actives have a fitted effect of over 55% in size
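Chicken DT40 Tdp1-/- cells stably complemented with human TDP1 were seeded at 400 cells/well in medium containing 20 nM camptothecin, exposed to pin-transferred compounds, and grown at 37 °C for at least 48 hr. Viability was read as ATP luminescence.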
IL-1B inflam inh = inhibitors of inflammasome signaling (IL-1 beta secretion). activity change, % at 57.5 µM. 360,000 compounds, 4.7% hits. THP-1 LPS/ATP IL-1B secretion, AlphaLISA, 16 h; hits give low values; in the data active = activity change below about -50%; inconclusive = mostly about -30% to -49%
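THP-1 cells pretreated 1 hr with compounds (up to 57.5 uM final), then stimulated with LPS (250 ng/mL final) plus ATP (1.25 mM final); secreted IL-1B measured by AlphaLISA after 16 hr, decreased signal indicating inhibition.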
TDP1 cell noCPT = qHTS for Inhibitors of human tyrosyl-DNA phosphodiesterase 1 (TDP1): qHTS in cells in absence of CPT | DT40 Tdp1-/- hTDP1 cells, no CPT, ATP luminescence, 48 h | Potency, µM (titrated, usually from 46.2 µM), for inactives: at the top dose activity change, negative = growth inhibition, usual class: inhibitors | 420,000 compounds, 15% hits | AID 686978, 2013; also: potency is read from the fitted curve at half-maximal effect; nearly all actives have a fitted effect of over 55% in size
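Camptothecin absent (DMSO only). Human TDP1-complemented DT40 knockout cells, 400 cells/well, 37 °C for minimum 48 hr; ATP measured via CellTiter-Glo, 30 min dark incubation, luminescence.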
Gal4-VP16 FLuc = counter-screen for ROR gamma inhibitors: Gal4-VP16 reporter. 310,000 compounds, 3.5% hits. Drosophila S2 Gal4-VP16 UAS-luciferase, luminescence, 20 h. Potency, µM (titrated, usually from 53.6 µM), for inactives: at the top dose activity, negative = inhibition, usual class: inhibitors;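 also: Gal4-VP16 expression switched on by copper sulfate through the metallothionein promoter; potency is read from the fitted curve at half-maximal effect; nearly all actives have a fitted effect of over 50% in size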
LDHA inh = blocks human lactate dehydrogenase A | P00338 | activity change, % (values are at about 110 or 230 µM) | 480,000 compounds, 0.15% hits | purified LDHA, NADH/diaphorase-resazurin fluorescence; hits give low values; in the data active = activity change below about -30%; inconclusive = mostly about -25% to -30%;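 also: plate controls were DMSO wells for no effect and wells without enzyme for full effect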
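Remaining NADH was detected by diaphorase (0.133 mg/mL) converting 37 µM resazurin to fluorescent resorufin, read at 0 and 20 minutes. The preceding 5-minute room-temperature reaction used 2 nM LDHA, 0.2 mM sodium pyruvate and 0.06 mM NADH at pH 7.4.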
Starred values were filed as active, the others as inactive; ? = inconclusive; . = not tested or not shown. The list is not random: actives were taken first. Their share in the collection is about 18%. Unless noted, calls follow the shape of the dose curve; as a rule, active = well fitted curve in the direction sought with a large enough effect; inconclusive = small, poorly fitted or top-dose-only effect, or another doubt; inactive = no such curve, though single readings can be large; an effect the other way counts as inactive or inconclusive. Unless noted, % is scaled to controls: 0 for no effect and ±100 for the full control effect.

SMILES | RORg inh | TDP1 cell CPT | IL-1B inflam inh | TDP1 cell noCPT | Gal4-VP16 FLuc | LDHA inh
O=C(Cn1cc(/C=C\[N+](=O)[O-])c2ccccc21)Nc1ccccc1 | ? | 21µM* | -96* | 15µM* | ? | -2
CCCCCC(=O)N1C[C@@H](O)[C@H](n2cc(C3CC3)nn2)C[C@@H]1c1ccccc1 | . | ? | 45 | 16µM* | . | -1
CCOC(=O)c1ccc(NC(=O)c2c(NCc3cc(OC)c(OC)cc3OC)sc3c2CCCC3)cc1 | . | 23µM* | . | ? | . | 3
Cn1c(=O)cc(SCC(=O)Nc2cccnc2)c2ccccc21 | 14% | ? | 38 | ? | -4% | -3
COc1ccc(NC(=O)c2cccn2-c2nnc(N3CCCCC3)s2)c(OC)c1 | . | ? | . | ? | . | -1
CS(=O)(=O)c1cccc(C(=O)Nc2cccc(-c3nc4ccccc4[nH]3)c2)c1 | 33% | ? | 0 | ? | -4% | -6
O=C(C1CCCN(S(=O)(=O)c2cccc3nonc23)C1)N1CCN(c2cccc(C(F)(F)F)c2)CC1 (stereo not drawn) | . | 15µM* | . | 12µM* | . | 4
O=C1c2[nH]nc(-c3ccccc3O)c2C(c2ccc(Cl)cc2)N1Cc1ccco1 (stereo not drawn) | . | 16µM* | . | ? | . | -2
CCc1ccccc1Nc1nn2c(=O)c3ccc(C(=O)NCc4ccccc4Cl)cc3nc2s1 | . | ? | . | 9.2µM* | . | -2
C=CCn1c(N2CCC(C(N)=O)CC2)nc2c1c(=O)n(C)c(=O)n2C | . | . | . | . | . | 2
CCN(c1ccccc1)S(=O)(=O)c1ccc(Cl)c(C(=O)Nc2ccncc2)c1 | . | ? | 4 | 12µM* | . | -1
COc1ccccc1NC(=O)c1ncoc1-c1ccc(OC)c(OC)c1 | . | . | . | . | . | 8
Cc1cccc(NS(=O)(=O)c2cccc(C(=O)N3CCCC3)c2)c1 | . | 0% | -6 | ? | . | -2
CC(Oc1ccccc1)C(=O)NNC(=O)c1ccccn1 (stereo not drawn) | 7.9µM* | 10µM* | 36 | 7.3µM* | ? | 8
CC(OC(=O)c1cccc(S(=O)(=O)N(C)C)c1)C(=O)c1ccccc1 (stereo not drawn) | . | . | . | . | . | 3
O=C(NCc1ccccc1Cl)c1ccc2c(c1)SC1=NS(=O)(=O)CCN12 | ? | ? | ? | ? | -7% | -1
Cc1c(NC(=O)Cc2ccc(Cl)cc2)cccc1-c1nc2cccnc2s1 | . | ? | . | 16µM* | . | 2
O=C(Nc1ccncc1)c1cc(-c2cccs2)nc2ccccc12 | . | . | . | . | . | 4
CS(=O)(=O)Nc1cccc(CNC(=O)CCC2CCCCC2)c1 | . | . | . | . | . | -25
CCc1ccccc1NC(=O)CC(c1ccc(F)cc1)N1Cc2ccccc2C1=O (stereo not drawn) | . | 23µM* | . | 23µM* | . | 0
N#C/C(=C\c1ccc(O)c(O)c1)C(=O)NCCc1ccccc1 | . | ? | 34 | ? | . | 7
N/C(=N\OC(=O)Cc1ccc([N+](=O)[O-])cc1)c1cccc(Br)c1 | 3% | 26% | -82* | 2% | 4% | -4
CC(C)C(=O)N1CCC2(CC1)Oc1ccc(Cl)cc1C(=O)C21CC(c2ccccc2)=NO1 (stereo not drawn) | -9% | ? | ? | ? | -7% | 0
CN1/C(=C/C(=S)NC(=O)C2(C)CC2(Cl)Cl)C(C)(C)c2ccccc21 (stereo not drawn) | 4.5µM* | ? | -13 | 23µM* | ? | -5
CC1CCCC(C)N1C(=O)CSc1nnc(-c2c[nH]c3ccccc23)o1 (stereo not drawn) | -12% | ? | -16 | 16µM* | -14% | -10
SMILES | RORg inh | TDP1 cell CPT | IL-1B inflam inh | TDP1 cell noCPT | Gal4-VP16 FLuc | LDHA inh
COc1ccc(C(=O)Nc2ccccc2C(=O)NCCN2CCOCC2)cc1 | -2% | -25% | ? | -5% | -3% | -3
COC(=O)NC(=C(Cl)Cl)S(=O)(=O)c1ccccc1 | 10µM* | 6.5µM* | -118* | 10µM* | 18µM* | -2
CC(C)NC(=O)c1cc(Br)c(Br)s1 | . | . | . | . | . | 4
CCN(CC(=O)NC(=O)NC1CC1)C(C)c1ccc(C#N)cc1 (stereo not drawn) | . | . | . | . | . | -5
COc1ccc(S(=O)(=O)N2CCOCC2)cc1NC(=O)/C=C/c1ccccc1 | . | -22% | -52* | -19% | . | 1
CCc1ccc(-c2cc(C(=O)NCc3ccco3)c3ccccc3n2)cc1 | . | . | . | . | . | -7
CC(NC(=O)CSc1nc2c(c(C(F)(F)F)n1)CCc1ccccc1-2)c1ccccc1 (stereo not drawn) | ? | ? | -16 | 23µM* | ? | -8
CCOc1cc2ccccc2cc1C(=O)Nc1nnc(C)s1 | . | . | . | . | . | 7
COc1ccc(S(=O)(=O)N(CC(=O)Nc2cc(C)cc(C)c2)c2ccc(Cl)cc2)cc1 | . | ? | . | 23µM* | . | 2
CC(C(=O)Nc1cccc(Cl)c1)N(C)Cc1c(F)cccc1Cl (stereo not drawn) | . | . | . | . | . | -2
Cc1cc(C)c2c(=O)cc(C(=O)Nc3c(C)cccc3C)oc2c1 | . | . | . | . | . | 2
CCOCCCNC(=O)c1cc2cc(S(=O)(=O)N(C)C)ccc2n1C | . | . | . | . | . | 14
CC1(C)CC[C@]2(C(=O)O)CC[C@]3(C)C(=CCC4[C@@]5(C)CC[C@H](O)C(C)(C)C5CC[C@]43C)C2C1 (stereo partly drawn) | 6.3µM* | 4% | 35 | -19% | 2% | -11
Cc1cc2ccccc2n1CC(=O)NCCN1CCCC1 | . | . | . | . | . | -1
O=C(NNc1nc(-c2ccccc2)cs1)c1ccccc1 | 5µM* | ? | -14 | 21µM* | 4µM* | -5
CC1(C)CC(CC(=O)O)(c2cccc(C(F)(F)F)c2)CCO1 (stereo not drawn) | . | . | . | . | . | -1
C=CCn1c(O)c(N=NC(=S)Nc2ccccc2F)c2cc(S(=O)(=O)N3CCOCC3)ccc21 | 0.45µM* | 0.73µM* | 2 | 0.73µM* | 2µM* | 0
CC1CCCN(CCCNC(=O)c2ccc3c(c2)N(Cc2cccc(Cl)c2)C(=O)c2ccccc2S3(=O)=O)C1 (stereo not drawn) | . | 6.5µM* | . | 5.8µM* | . | -9
Cc1cccc(C2N3CC4(C)CN2CC(C)(C3)C4=O)c1 (stereo not drawn) | . | . | . | . | . | -1
O=C(NC1(c2cccc(Cl)c2)CCC1)NC1(c2cccc(Cl)c2)CCC1 | . | . | . | . | . | -4
COc1cc2nc(Cl)nc(N3CCOCC3)c2cc1OC | 2% | ? | -3 | ? | 5% | 0
CCOC(=O)C1(CCCc2ccccc2)CCN(C(=O)C2=C(C)OCCO2)CC1 | ? | ? | -80* | 21µM* | 24% | 5
CC1=Nc2cc(C(=O)NCCCN3CCOCC3)ccc2Sc2c(C)ccc(C)c21 | 13% | ? | -73* | ? | -15% | -2
CN(C)c1ccc(C(CNC(=O)c2ccccc2Cl)N2CCc3ccccc32)cc1 (stereo not drawn) | . | ? | . | ? | . | -2
COc1ccc2oc(=O)c(/C(C)=N/NC(=O)c3ccncc3)cc2c1 | 13µM* | 1% | -6 | -2% | ? | 5
